Source: PubChem BioAssay
ADAM10 inh – human ADAM10 inhibitors, primary screen, biochemical, QFRET, HTS; AID 720582, 2013; Disintegrin and metalloproteinase domain-containing protein 10 (Homo sapiens), O14672; 370,000 tested, 0.62% active; inhibition, % at 7 µM; recombinant ADAM10, EDANS/DABCYL FRET peptide cleavage, 3 h;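 active = inhibition above a per-campaign cutoff equal to the mean of compounds falling between control-based bounds plus 3 SD, cut at about 20% in these data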
FAS-TE inh – FAS thioesterase domain inhibitors, primary screen, biochemical, fluorescence intensity, uHTS; Fatty acid synthase (Homo sapiens), P49327; recombinant FAS-TE, OMFH fluorogenic substrate, fluorescence endpoint; inhibition, % at 15 µM; 360,000 tested, 0.67% active;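 active = compounds whose normalised, plate-corrected inhibition of enzyme fluorescence in the single-dose primary screen is 50% or more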
aDG glyco up – activators of alpha-DG glycosylation, primary screen, uHTS, Pro5-aDG cells, AlphaScreen. activation, % at 10 µM. alpha-DG glycosylation AlphaScreen (IIH6); 0% Pro5, 100% B10-LARGE cell signal. 360,000 tested, 0.22% active. AID 624168, 2012;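 active = activation of at least 8% versus controls, or a plate z-score of at least 8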;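 note: Pro5 are CHO cells carrying HIG-tagged alpha-DG that lacks glycosylation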
ADAM17 inh – ADAM17 inhibitors, primary screen, biochemical, QFRET; recombinant ADAM17, EDANS/DABCYL FRET peptide cleavage; inhibition, % at 6.95 µM; 370,000 tested, 0.83% active;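 active = inhibition above the mean of compounds lying between control limits plus 3 SD, set per campaign, cut at about 8.5% in these data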
Target sequence (P78536 215-824 limits assumed): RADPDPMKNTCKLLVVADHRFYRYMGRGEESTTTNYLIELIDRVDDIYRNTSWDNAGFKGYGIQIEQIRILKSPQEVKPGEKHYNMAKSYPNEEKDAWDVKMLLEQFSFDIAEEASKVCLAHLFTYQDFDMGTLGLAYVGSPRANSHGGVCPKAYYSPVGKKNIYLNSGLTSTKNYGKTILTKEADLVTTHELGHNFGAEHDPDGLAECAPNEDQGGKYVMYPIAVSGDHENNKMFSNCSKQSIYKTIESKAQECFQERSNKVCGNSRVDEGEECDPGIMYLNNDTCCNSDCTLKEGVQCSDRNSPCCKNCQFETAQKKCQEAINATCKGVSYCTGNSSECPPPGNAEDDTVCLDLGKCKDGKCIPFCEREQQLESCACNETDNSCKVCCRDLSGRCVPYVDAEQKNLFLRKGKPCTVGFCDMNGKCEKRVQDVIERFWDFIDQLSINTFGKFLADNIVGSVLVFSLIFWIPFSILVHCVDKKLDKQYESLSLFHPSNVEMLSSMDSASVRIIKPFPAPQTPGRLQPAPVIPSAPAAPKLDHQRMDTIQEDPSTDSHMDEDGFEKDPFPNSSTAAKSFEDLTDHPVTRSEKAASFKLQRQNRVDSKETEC
NR3A LBD binder – binders of NR3A ligand-binding domain, primary screen, biophysical, differential scanning fluorimetry, uHTS | 340,000 tested, 2.5% active | Glutamate receptor ionotropic, NMDA 3A (GRIN3A) ligand-binding domain | NR3A LBD differential scanning fluorimetry, Tm shift; 0% = protein alone, 100% = glycine-bound protein | AID 1259313, 2017 | Tm shift relative to glycine control, % at 25 µM;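 active = melting temperature shift of at least 10% of the positive control shift, at one fixed dose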
Numbers stand for hits; . = inactive; / = no result given. Most compounds without a hit are left out; they make up all but 4% or so of the library.

SMILES | ADAM10 inh | FAS-TE inh | aDG glyco up | ADAM17 inh | NR3A LBD binder
Cn1c(=O)n(C)c2cc([N+](=O)[O-])c(N3CCN(S(=O)(=O)c4ccc5ccccc5c4)CC3)cc21 | . | 66 | . | . | .
O=C(Nn1c(O)c(C=C2N=c3ccccc3=N2)sc1=S)c1ccccc1Cl | . | . | . | . | 23
CCc1ccccc1NS(=O)(=O)c1ccc2[nH]cc(C(=O)NC3CCCC3)c(=O)c2c1 | . | . | . | . | 11
O=C(CSc1nc(-c2ccco2)cc(C(F)(F)F)n1)Nc1ccc2c(c1)OCO2 | . | . | . | . | .
COc1ccc(NC(=S)NNc2ccc([N+](=O)[O-])cc2S(=O)(=O)Nc2ccc(C)cc2C)cc1 | . | . | . | . | 23
COC(=O)C(CC(=O)c1ccc(Cl)cc1)c1ccc(C)cc1 (configuration not stated) | . | . | . | . | 15.0
Cc1ccc2nc(/C(C#N)=C\c3ccc(Oc4ccc([N+](=O)[O-])cn4)cc3)[nH]c2c1 | . | . | . | . | 12
COc1ccccc1NC(=O)CSc1nc(O)cc(=O)n1-c1ccccc1OC | 20.8 | . | . | . | .
Cc1ccccc1Nc1ccc([N+](=O)[O-])cn1 | . | . | . | . | .
O=C(CN1C(=O)NC(Cc2c[nH]c3ccccc23)C1=O)Nc1cccc(S(=O)(=O)N2CCCC2)c1 (configuration not stated) | . | . | . | . | .
CCc1ccc(CNC(=O)c2ccc(OC)c(OC3CCN(C(C)C)CC3)c2)nc1 | . | . | . | . | 13.1
COc1ccc(-n2cnnc2SCC(=O)N2CCN(S(=O)(=O)c3ccccc3)CC2)cc1 | . | . | . | . | .
CC1=CCn2c(=O)c3ccccc3c(=O)n2C1 | . | . | . | . | .
COc1cc(/C=C/c2ccc3cccc([N+](=O)[O-])c3n2)ccc1OCC#N | . | 53.3 | . | . | .
COc1cc(/C=C/C(O)=C/C(=O)/C=C/c2ccc(O)cc2)ccc1O | . | . | . | . | 23.2
COCCn1cc(C(=O)NCCCOC(C)C)c2c3ccccc3n(C)c2c1=O | . | . | . | . | .
Fc1cccc(Nc2ncnc3sc4c(c23)CCC4)c1 | . | . | . | . | 13
COc1ccc(NC(=O)c2ccc(S(=O)(=O)N3CCCC3)cc2)cc1OC | . | . | . | . | .
COc1ccc(-c2ccc3c(c2)S(=O)(=O)c2cccc(C(=O)NC4CC4)c2C3=O)cc1OC | . | . | . | . | .
Cn1ccsc1=NC(=O)c1ccc([N+](=O)[O-])o1 | . | . | . | . | .
Cc1cc(Br)c(NC(=O)c2c(-c3c(Cl)cccc3Cl)noc2C)c(Br)c1 | . | . | . | . | 12
COc1ccc(C(NC(=O)C2C3C=CC(C3)C2C(=O)O)c2ccccc2)cc1 (configuration not stated) | . | . | . | . | .
CC1=NN(c2ccc(Cl)c(C(=O)O)c2)C(=O)C1 | . | . | . | . | .
O=C(Nc1ccc(Cn2cccn2)cc1)c1ccc(COc2ccccc2Br)cc1 | . | . | . | . | 30
CCOc1cc(C(N)=O)cc(Cl)c1OCC | . | . | . | . | .
SMILES | ADAM10 inh | FAS-TE inh | aDG glyco up | ADAM17 inh | NR3A LBD binder
Cc1csc2c(=O)sc(NC(=O)c3ccc(F)cc3)nc12 | . | . | . | . | .
CC(C)=CC(=O)Nc1ccc(OCc2ccccc2)cc1 | . | . | . | . | 28
Cn1c(N)c(C(=O)COC(=O)/C=C/c2cccc(F)c2)c(=O)n(C)c1=O | . | . | . | . | .
COC(=O)c1ccc(CSc2nc3ccccc3c(=O)n2CC(C)C)o1 | . | . | . | . | 20.4
CCN(CC)CCN1C(=O)C(O)=C(C(C)=O)C1c1ccc(OC)c(OC)c1 (configuration not stated) | . | . | . | . | 11.0
Clc1ccc2[nH]cc(-c3nnnn3-c3ccc4ccccc4c3)c2c1 | . | . | . | . | 29
Cc1noc(/C=C/N(C)C)c1S(=O)(=O)N1CCCC(C(=O)N2CCCCC2)C1 (configuration not stated) | . | . | . | . | 14
CSc1ccccc1NC(=O)Cc1ccccc1 | . | . | . | . | .
CCOC(=O)Cc1csc(NC(=O)NC2(C(F)(F)F)Oc3ccc(Cl)cc3O2)n1 (configuration not stated) | . | . | . | . | .
O=C(N/N=C/c1ccc2c(c1)OCO2)C(=O)Nc1ccccc1Cl | . | . | . | . | 14.4
C/C(=N\Nc1cccc(Cl)c1)c1ccc(-n2ccnc2)cc1 | . | . | . | . | .
COc1cccc(C(=O)NNC2=C(C(=O)C(F)(F)F)CCC2)c1 | . | . | . | . | .
C(=N\Nc1nc2ccccc2[nH]1)/c1c[nH]c2ccccc12 | . | . | . | . | 15.2
Cc1c(C(=O)N/N=C/C(C)C)[nH]c2ccc([N+](=O)[O-])cc12 | . | . | . | . | .
CCN(CC)S(=O)(=O)c1cccc(C(=O)N[C@H](C(=O)O)C(C)C)c1 | . | . | . | . | .
O=C(Nc1ccc(Cl)c(Cl)c1)Nc1ccc(N2CCCC2)c(S(=O)(=O)Nc2ccccc2Cl)c1 | . | . | . | . | 30.1
O=C(NC(Cc1c[nH]c2ccccc12)c1nnc2n1CCCCC2)c1ccccc1Cl (configuration not stated) | . | . | . | . | 11.2
CCOC(=O)C(C(=O)N1CCOCC1)C1CCCCC1 (configuration not stated) | . | . | . | . | .
Cc1cccc(C)c1NC(=O)COC(=O)c1c2c(nc3ccccc13)/C(=C\c1ccc3c(c1)OCO3)CCC2 | . | . | . | . | .
CCCCNC(=O)C(=O)N/N=C/c1ccc(OCC(=O)Nc2cccc(OC)c2)c(OC)c1 | . | . | . | . | 11
COc1ccc(CCNC(=O)CSc2nn(-c3ccccc3)c(=S)s2)cc1OC | . | . | . | . | 19
Cc1cc(C)cc(NC(=O)Nc2ccc3c(c2)CCC3)c1 | . | . | . | . | 11.5
COc1ccccc1NC(=O)c1ccc(NS(=O)(=O)c2c(C)noc2C)cc1 | . | . | . | . | .
CS(=O)(=O)N(CC(=O)Nc1ccc(CC#N)cc1)c1ccc(C23CC4CC(CC(C4)C2)C3)cc1 | . | . | . | . | 26.3
COc1cccc(NS(=O)(=O)c2ccc3[nH]cc(C(=O)NCCC(C)C)c(=O)c3c2)c1 | . | . | . | . | 18
SMILES | ADAM10 inh | FAS-TE inh | aDG glyco up | ADAM17 inh | NR3A LBD binder
COc1cccc(-c2c(-c3cc(OC)cc(OC)c3)n(C)c3ccc(-c4cnc(OC)nc4)cc23)c1 | . | . | . | . | .
O=C(Nc1ccc2c(c1)Cc1ccccc1-2)c1cccnc1 | . | . | . | . | 21.4
C=CCN1C(=O)[C@@H]2Cc3c([nH]c4ccccc34)C(c3cc(OC)c(OC)c(OC)c3)N2C1=S (some centres not stated) | . | . | . | . | .
S=C(NCCc1ccccc1)Nc1cnc2ccccc2c1 | . | . | . | . | 14.2
Cn1c2ccccc2c(=O)c2ccc(C#Cc3ccc(N)cc3)cc21 | . | . | . | . | 11.6
CCCCCCn1c(=O)n2n(c1=O)[C@@H]1CN(S(=O)(=O)c3ccc(C)cc3)C[C@]1(O)[C@@H](OC(=O)NCc1ccccc1F)C2 | . | . | . | . | /
Cc1nn(Cc2noc(C(=O)NCc3ccc(F)cc3)n2)c(C)c1Br | . | . | . | . | .
CCOC(=O)C1=C(N)Oc2cc(O)ccc2C1c1cccc(Cl)c1 (configuration not stated) | . | . | . | . | 13.2
